Gal4-VP16 FLuc – inhibits Gal4-VP16 luciferase reporter, ROR gamma counter-screen. Drosophila S2 Gal4-VP16 UAS-luciferase, luminescence, 20 h. Potency, µM (doses to about 53.6 µM), for inactives: at the highest dose activity, negative = inhibition, hits mostly inhibitors. hit rate 3.5% among 310,000. AID 2546;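 also: Gal4-VP16 expression switched on by copper sulfate through the metallothionein promoter; nearly all actives have a fitted effect of over 50% in size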
RORg inh – blocks mouse ROR gamma transcriptional activity; hit rate 5.4% among 310,000; Potency, µM (series often up to 53.6 µM), without a hit: at the top dose activity change, negative = inhibition, hits mostly inhibitors; P51450; Drosophila S2 Gal4-RORgamma UAS-luciferase reporter, 20 h; AID 2551; also: nearly all actives have a fitted effect of over 60% in size
Target sequence (P51450 whole entry, looked up, the tested form may be a part): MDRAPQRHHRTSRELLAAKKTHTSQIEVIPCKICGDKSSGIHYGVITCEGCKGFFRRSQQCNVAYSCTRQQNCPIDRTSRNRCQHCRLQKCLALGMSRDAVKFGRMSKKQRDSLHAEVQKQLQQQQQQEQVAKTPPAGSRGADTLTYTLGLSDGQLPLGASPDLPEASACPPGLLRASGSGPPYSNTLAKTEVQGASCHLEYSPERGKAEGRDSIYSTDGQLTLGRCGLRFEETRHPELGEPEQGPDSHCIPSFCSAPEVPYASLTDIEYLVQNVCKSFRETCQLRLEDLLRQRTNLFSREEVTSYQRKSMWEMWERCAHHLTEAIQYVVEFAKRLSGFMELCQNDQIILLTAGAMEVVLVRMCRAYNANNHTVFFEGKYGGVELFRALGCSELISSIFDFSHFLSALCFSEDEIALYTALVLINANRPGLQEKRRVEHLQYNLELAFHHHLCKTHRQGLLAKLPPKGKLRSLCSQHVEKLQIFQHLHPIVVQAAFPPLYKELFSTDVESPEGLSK
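Luciferase reporter read in Schneider cells carrying Gal4-RORγ (mouse) and UAS-Photinus luciferase; cells given compound 1 h before 700 uM copper sulfate induction, then incubated 20 h at ambient temperature.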
Luc counter – blocks Kinase-Glo luciferase, a counter-screen artifact. Q27757. Kinase-Glo luciferase, ATP luminescence, 8 min. Potency, µM (doses to about 38.3 µM), inactives show at the highest dose activity change, negative = inhibition, usual class: inhibitors. hit rate 0.28% among 200,000. AID 1379; also: nearly all actives have a fitted effect of over 60% in size
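Compounds were added to a substrate mix at pH 7.2 (50 mM imidazole, 10 uM ATP, within the enzyme's linear range), followed by Kinase-Glo detection reagent; luminescence was measured after 8 minutes at ambient temperature.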
* marks the source's active call; other numbers are inactive results; ? = inconclusive; / = no result given; [ ] = remark or other dose. Shown are actives, neighbours in structure and some others; about 6.2% of the full set was active somewhere. Calls follow the shape of the dose curve; as a rule, active = well fitted curve in the direction sought with a large enough effect; inconclusive = small, poorly fitted or top-dose-only effect, or another doubt; inactive = no such curve, though single readings can be large; an effect the other way counts as inactive or inconclusive. % is scaled to controls: 0 for no effect and ±100 for the full control effect; potency is read from the fitted curve at half-maximal effect.

SMILES	Gal4-VP16 FLuc	RORg inh	Luc counter
CCC(C)Sc1nc2c(c(=O)[nH]c(=O)n2C)n1Cc1ccccc1Cl (configuration not stated)	29%	2%	-3%
Cc1ccc(N2CC(C(=O)Nc3nc4ccc(S(C)(=O)=O)cc4s3)CC2=O)cc1 (configuration not stated)	5%	11%	/
OCc1ccnc2c(O)cccc12	-2%	43%	-5%
C[C@@H]1CC=C[C@H]2[C@H]1C(=O)N(Cc1ccccc1)[C@H]2c1ccc2ccccc2c1/C=C/c1ccccc1	0%	-15%	/
CCCCC[C@H](O)/C=C/C=C\C=C\C=C\[C@@H](O)[C@@H](O)CCCC(=O)O	1%	-4%	3%
C[C@H](NC(=O)c1nc[nH]c1C(=O)N1CCc2ccccc2C1)C(=O)OCc1ccccc1	-21%	?	/
[S-]C(=Nc1ccc(Cl)cc1)N[n+]1ccccc1	?	5%	-1%
Cc1ccc(Cn2c(O)c(N=NC(=S)Nc3ccccc3F)c3ccccc32)cc1	7.1µM*	4µM*	/
CC(C)Cn1c(-c2csc3ccccc23)n[nH]c1=S	6.3µM*	1.1µM*	-4%
Cc1cc(=O)n2c(n1)NC(Nc1cccc(C)c1C)=NC2c1ccccc1 (configuration not stated)	1%	-10%	/
CC(NC(=O)C(C(=O)c1cccc([N+](=O)[O-])c1)n1cc(Cl)ccc1=O)c1ccccc1 (configuration not stated)	6%	12%	-1%
O=C(NC1CC1)C1CCN(c2nc3ccccc3s2)CC1	17%	-2%	/
N#CCCN(Cc1ccccc1)C(=S)NC(=O)c1ccccc1	0.71µM*	0.35µM*	1%
Cc1cc(C2=NNC(=NC3CC3)SC2)c(C)n1Cc1ccco1	-3%	?	?
COc1cc(CNCc2ccccn2)ccc1OCc1ccc(Cl)c(Cl)c1	4%	?	1%
C=CCn1c(SC)nnc1-c1cccc([N+](=O)[O-])c1	-5%	2%	0%
COc1ccc(/C=N/NC(=S)Nc2cc(S(=O)(=O)N3CCOCC3)ccc2N2CCOCC2)cc1O	?	?	1%
CC1=CC(C)(C)Nc2ccc(C)cc21	-4%	-1%	-2%
C/C(=N\NC(=S)NC(C)C)c1ccco1	4.5µM*	?	0%
O=C(CN1C(=O)c2ccccc2S1(=O)=O)c1ccc2c(c1)OCCO2	0.56µM*	0.025µM*	/
COc1cc(CNCCO)cc(Cl)c1OCc1ccc(Cl)cc1Cl	-8%	-2%	-3%
Cc1cccc(C(=O)OC2CCOC2=O)c1O (configuration not stated)	-3%	-2%	/
Cc1ccc(-n2nc3c(=O)n(CC(=O)c4ccc(F)cc4)nc(C)c3c2C)cc1	-15%	?	4%
COCC(=O)N1CCCC(C(=O)c2ccc3c4c(cccc24)CC3)C1 (configuration not stated)	-1%	23%	2%
CCCC(=O)Nc1sc(C(=O)Nc2cccc(N)c2)c(C)c1C(=O)OC	-4%	0%	2%
SMILES	Gal4-VP16 FLuc	RORg inh	Luc counter
CCn1c(SCC(=O)N2CCCC2)nnc1-c1ccco1	3%	-9%	/
CS(=O)(=O)Nc1cccc(-c2ccc3ncnc(Nc4ccc(F)cc4)c3c2)c1	-1%	?	-4%
COc1ccccc1C1(CC(=O)Nc2nccs2)CCOC(C(C)C)C1 (configuration not stated)	-8%	11µM*	-1%
CN(C)c1ccc(C(=S)N2CCN(Cc3ccccc3)CC2)cc1	-4%	13µM*	/
COC(=O)c1sc(NC(=S)NC(=O)c2cc(OC)c(OC)c(OC)c2)nc1C	-21%	10µM*	/
CCn1c(=S)[nH]c2sc3c(c2c1=O)CCCC3	0.63µM*	0.45µM*	/
Cc1cnc2cc([N+](=O)[O-])ccc2n1	8%	36%	6%
c1ccc(COc2ccc(CNCc3cccs3)cc2)cc1	16µM*	?	-15%
N/C(=N\OC(=O)CCCCCN1C(=O)c2ccccc2C1=O)c1ccccn1	-10%	8%	0%
S=c1[nH]nc(-c2ccc(Br)cc2)n1-c1ccc(Br)cc1	?	11µM*	/
Cc1ccc(-c2noc(N=O)c2NO)cc1	0.63µM*	0.71µM*	/
COc1ccc(-n2nnnc2SCC(=O)Nc2cc(OC)c([N+](=O)[O-])cc2C)cc1	10µM*	6.3µM*	-1%
CCOC(=O)N1CCN(C(=O)CCCCn2c(=S)[nH]c3ccsc3c2=O)CC1	-27%	?	-5%
CCCOc1ccc(/C=N/Nc2ccccc2[N+](=O)[O-])c(OCCC)c1	0%	43%	-1%
CCn1c(N)c(C(=O)Nc2ccccc2C(=O)OC)sc1=S	8%	-4%	-5%
CC(Oc1ccccc1)C(=O)NNC(=O)c1ccccn1 (configuration not stated)	?	7.9µM*	1%
Cc1[nH]n(-c2ccccc2)c(=O)c1C1(C(F)(F)F)C(=O)N(c2ccc(F)cc2)C2=C1C(=O)CC(C)(C)C2 (configuration not stated)	-1%	18%	20%
CC(C)(O)C#Cc1ccc(C(=O)N2CCCC(CCC(=O)NCc3ccccc3F)C2)cc1 (configuration not stated)	-9%	-4%	/
Cc1cc(Cl)cc(C)c1OCCCCCn1ccnc1	18µM*	?	/
CS(=O)(=O)c1ccc2nc(NC(=O)c3ccccc3)sc2c1	?	11µM*	/
O=C(CC(=O)Nc1cccc(Cl)c1)N/N=C\c1ccccc1	-15%	39%	6%
CC(C)CC1(C)N=C(c2ccccc2)C(=S)N1 (configuration not stated)	2.8µM*	2.8µM*	-1%
Cc1cnc(CNc2nc(-c3cccc(NS(C)(=O)=O)c3)nc3ccccc23)cn1	2%	-11%	/
Cc1cc(C)nc(NC(=NCCc2c[nH]c3ccccc23)NC(=O)C(C)(C)C)n1	?	7.1µM*	/
O=C(NC1=NCCS1)c1ccccc1	6%	-12%	/
SMILES	Gal4-VP16 FLuc	RORg inh	Luc counter
Cn1cccc1C(=O)N1CCC2(CCN(C(=O)Nc3cccc(C#N)c3)CC2)CC1	-7%	24%	-3%
CCOC(=O)c1[nH]c(CSc2nnnn2-c2ccccc2C)c(C(=O)OCC)c1C	-1%	3%	1%
COc1cc(OC)c2c(c1O)OC(c1ccccc1)CC2=O (configuration not stated)	2%	16%	/
COc1cc(CCC(=O)Nc2nnc(-c3cccnc3)s2)cc(OC)c1OC	-7%	1%	0%
O=Cc1ccc(OC2C=CC(C#Cc3ccccc3)OC2CO)cc1 (configuration not stated)	5%[10 µM]	4%[10 µM]	/
O/N=C/c1ccccc1OCc1ccccc1Cl	-5%	-18%	-1%
CC1CCC(NC(=O)C2CCC(CNS(=O)(=O)c3cccc4cccnc34)CC2)CC1 (configuration not stated)	-3%	9%	/
CCOc1ccc(-c2[nH]ncc2Oc2ccccc2OC)c(O)c1	?	16µM*	0%
COc1ccc2c(c1)C1CC(C)(NC(=O)C1S(=O)(=O)c1ccc(F)cc1)O2 (configuration not stated)	-12%	?	/
CCCn1nnnc1NC(=O)c1cc(Br)ccc1OC	5.6µM*	3.2µM*	0%
Cc1sc(NC(=O)CSc2nnc(-c3ccc(F)cc3)o2)c(C#N)c1C	6%	-25%	-2%
COCCn1c(=O)cnc2cnc(Oc3ccc(OC)cc3)nc21	-22%	15%	/
O=c1[nH]c2cc(Cl)c(O)cc2o1	-1%	40%	/
N=C1C(c2nc3ccccc3[nH]2)=C(O)CN1c1ccc(F)cc1	-22%	5µM*	6%

Screens (PubChem BioAssay)
